Some targets named below: KRT85; KRT75; KRT86; L1TD1; LAMC1; LARP1B; LANCL2; LAMB4; LHCGR; LHFPL3; LHFPL4; LGALS7B.
What all share (assay): pooled miR-30 sensor sort-seq; sequence = guide strand
What all share (details): shRNA
Also: reference of the scale not given here.

In turn, AACATCGTCATACTGAGCCTTG registered a sensor-assay potency score (higher = more potent) in the assay with KRT85 of -0.503. Still for that read-out and setting: then TAGAACGACAAACTCATTCTCT, with 0.106. With TTCCACAACATCCTGCATGTTC, in the assay with KRT75, the sensor-assay potency score (higher = more potent) was 0.126. For AATGTCATCGTACTGTGCCTTG, in the assay with KRT86, the sensor-assay potency score (higher = more potent) is -0.754. As to TTGAATTTCCATTAAGACCTTA, the sensor-assay potency score (higher = more potent) with L1TD1 is 0.102. In turn, TTCAATATTACATTCATCTATG registered a sensor-assay potency score (higher = more potent) with LAMC1 of -0.485. Regarding TGAAACATCAAATAACTTCTGA, the sensor-assay potency score (higher = more potent) in the assay with LARP1B is 0.226. Consider TATGAAATTATGAATGATCTTC, for which the sensor-assay potency score (higher = more potent) with LANCL2 is 0.142.

In turn, TTTCTTGGTCCACTTTTGCTGC gave a sensor-assay potency score (higher = more potent) with LANCL2 of -1.18. In the assay with LARP1B, TAGACTGTGTCTTAGATTGAGA returned a sensor-assay potency score (higher = more potent) of -0.454. In the assay with LAMC1, TTTGCAATTACACACCAGCTTA yielded a sensor-assay potency score (higher = more potent) of -0.786. In the case of TTTCTGTCAAGGTTTCTTGGTC, the sensor-assay potency score (higher = more potent) with LANCL2 was -0.185. On to TTCCTTTAGTCTATCCTCGAAG, for which the sensor-assay potency score (higher = more potent) with LAMC1 was -0.66.

With TTCTACTTCTGTGCTATCCTTC, in the assay with LARP1B, the sensor-assay potency score (higher = more potent) is 0.509.

Regarding TAAATGTGTTTTTTCGTCCTAT, the sensor-assay potency score (higher = more potent) with LARP1B turned out to be 0.39. Take TAATAGCTGACTCACACACGGT: the sensor-assay potency score (higher = more potent) with LANCL2 was -0.857. As to AATAATAGCATTGACTACCTCT, the sensor-assay potency score (higher = more potent) with LANCL2 turned out to be 0.441. Same read-out and setting: then TTAACATATAGTAAATTCCAGC, with -0.758.

On to TACATTTACATCTGCCACCTAC, for which, in the assay with LAMC1, the sensor-assay potency score (higher = more potent) is -0.06.

Take TTCTTTTGGACAGCGCTCGCGA: the sensor-assay potency score (higher = more potent) with LAMC1 was -0.297. The same measure, in the same setting: then TATGAGACTCTCTAATTCCTGG, with -0.463.

In the assay with LARP1B, TTTCTTGACTCTCTGATCTTAC showed a sensor-assay potency score (higher = more potent) of -0.67. Same read-out and setting: for TATCTCGCTTCCAACTTCGTGT the value was -0.146.

The sequence TTGACTTCAAGTTCCTTCCCTC yielded a sensor-assay potency score (higher = more potent) in the assay with LAMC1 of 0.467. In the assay with LAMC1, TTCATCAGTACACAAGGCCTGC registered a sensor-assay potency score (higher = more potent) of -0.475. TTTGTCTTCTAACAGAGTCATG yielded a sensor-assay potency score (higher = more potent) with LAMB4 of -1.42. On the same count and under the same terms, for TTTGACTGTAGAGTCTTGGGTA the value was 0.734. For TTTTGTGACACATTCCTGGGAC, the sensor-assay potency score (higher = more potent) with LANCL2 was found to be 0.967. The same measure, in the same setting: then TTTCAAGTACTTCTCCTCCTTA, with -0.0935; and AAGTTTTGTGACACATTCCTGG, with 0.068.

For TAGGACTTGAGAACTTTGGGAT, the sensor-assay potency score (higher = more potent) with LAMC1 came out at 0.474. Take TTTAATTTTGGTCTGGATCCGT: the sensor-assay potency score (higher = more potent) in the assay with LANCL2 came out at 0.159. In the assay with LAMB4, TAGTCCTGTAGTGCTTGTCTTA gave a sensor-assay potency score (higher = more potent) of -1.22.

TTCTTCTGAAGAACATAGCTGA had a sensor-assay potency score (higher = more potent) with LARP1B of 0.273. In the case of TGATTCTTGGCAGACAACCGAT, in the assay with LANCL2, the sensor-assay potency score (higher = more potent) was -0.954. Turning to TAGTAATACATCATACTGGTAT, the sensor-assay potency score (higher = more potent) with LARP1B is -0.0186. For TTCGCTTGTTCATACTTCCTAT, the sensor-assay potency score (higher = more potent) with LAMC1 was found to be 0.107. In the case of TTTAGCTGCATGATTTGTCTTC, the sensor-assay potency score (higher = more potent) in the assay with LAMB4 was -0.0764. On the same count and under the same terms, for TTCAACACAGTTGTGAAGCTGA the value was 0.732.

TAGGATCTTGTAACCTAGGTGT returned a sensor-assay potency score (higher = more potent) in the assay with LARP1B of 0.016. For TCGTTCTTCATACACTCGCTTG, the sensor-assay potency score (higher = more potent) with LAMC1 is -1.26. The same measure, in the same setting: for TTGTCTTTGCAAACACATCTTC the value was -0.117. In the assay with LARP1B, TTTATTGAAGTGATCTCTGAGG displayed a sensor-assay potency score (higher = more potent) of -0.332. In turn, AATCACATCGCTACACTCCATG returned a sensor-assay potency score (higher = more potent) in the assay with LANCL2 of -1.26.

For TTGCTCTTTCTATTGTATCTTT, the sensor-assay potency score (higher = more potent) in the assay with LAMB4 was -0.796.

In the assay with LARP1B, TTTACTAATGAGATTTAGCTTC came in with a sensor-assay potency score (higher = more potent) of -0.374. On the same count and under the same terms, then TGATCTTACAACATCTAAGTGG, with -0.00509.

With TTTGGTGGAAGAAATATCCAAG, in the assay with LHCGR, the sensor-assay potency score (higher = more potent) is -0.193. Sequence TTAGTTGTTAACTACTTCCAGA gave a sensor-assay potency score (higher = more potent) with LHFPL3 of -0.755. AAGAGCTGCATCCAGGCGCAGA registered a sensor-assay potency score (higher = more potent) in the assay with LHFPL4 of -1.19. In the assay with LHFPL3, TTAAACAGAACACAGACTTGGT showed a sensor-assay potency score (higher = more potent) of 0.0174. On the same count and under the same terms, for TAATCCATGATCACATCTCTTT the value was -0.691.

In turn, TTCACTTTCCTTACTGTGCTTT returned a sensor-assay potency score (higher = more potent) with LHCGR of 0.168. ATATCTTGTACACAGTGGCCGT came in with a sensor-assay potency score (higher = more potent) with LHFPL3 of -1.29.

On to TGGATGAAGACCACCACGTTGA, for which the sensor-assay potency score (higher = more potent) with LHFPL4 was -0.905. In turn, TTATTTGATCCAGTGAAGCCAT came in with a sensor-assay potency score (higher = more potent) with LHCGR of -0.633. On the same count and under the same terms, for TAGTCGAGTGAGACCGGCCGTG the value was -0.508. In the assay with LHFPL3, TAGCCTATAATATTACACGTGA displayed a sensor-assay potency score (higher = more potent) of -0.577. For AAAATCTTTGTTCTCCGGCTTG, the sensor-assay potency score (higher = more potent) in the assay with LHFPL4 was -0.289.

Take TTGTAGACCGTAGCCGTGTTGC: the sensor-assay potency score (higher = more potent) with LHFPL4 is -0.989. In the assay with LGALS7B, TTTACATGGAACCTGCTGGCAT showed a sensor-assay potency score (higher = more potent) of -0.552. In turn, TAATCGCAGCTTTTGGTCCAGG registered a sensor-assay potency score (higher = more potent) with LHCGR of -1.08. With ATGATGAGCACCTCGAAGGGCT, the sensor-assay potency score (higher = more potent) in the assay with LGALS7B is -0.649. The sequence ATTGGGAGGAACCAAGCCGCGA had a sensor-assay potency score (higher = more potent) in the assay with LGALS7B of -1.73. The sequence TACTTGTCTGTCTTTTCTCCAC yielded a sensor-assay potency score (higher = more potent) with LHFPL3 of -0.0892. The sequence AGATCTTGTAGACCGTAGCCGT returned a sensor-assay potency score (higher = more potent) with LHFPL4 of -1.61. For the sequence TTAGCTTGTGTTCATTCTCAGG, the sensor-assay potency score (higher = more potent) with LHFPL3 is -1.28. With TAGACCGTAGCCGTGTTGCAGA, the sensor-assay potency score (higher = more potent) in the assay with LHFPL4 is -0.559.

In the assay with LHCGR, TTACTGTGCTTTCACATTGTTT showed a sensor-assay potency score (higher = more potent) of -1.55. Still for that read-out and setting: then TATAGTTTGAGTGTTACAGATT, with -0.877. On to TATCTTGTACACAGTGGCCGTG, for which the sensor-assay potency score (higher = more potent) in the assay with LHFPL3 is -0.302. Turning to AAATCTTTGTTCTCCGGCTTGA, in the assay with LHFPL4, the sensor-assay potency score (higher = more potent) was -0.165. Consider TTGAAGACCACCTCCGACGTGT, for which the sensor-assay potency score (higher = more potent) with LGALS7B came to 0.725. Take TCCGCATGTAGTGCTCGTGGTA: the sensor-assay potency score (higher = more potent) with LHFPL4 was -1.39. In turn, TAACTCAGCACATTTGTAGTGT gave a sensor-assay potency score (higher = more potent) in the assay with LHCGR of 0.247. TTGGGAGGAACCAAGCCGCGAA yielded a sensor-assay potency score (higher = more potent) with LGALS7B of -0.897. Take TTGGTAGCCATTAATTCTGGGT: the sensor-assay potency score (higher = more potent) in the assay with LHCGR was -0.032. Same read-out and setting: then TCCATTGTGCATCTTCTCCAGA, with -0.921. The sequence TTACATGGAACCTGCTGGCATT yielded a sensor-assay potency score (higher = more potent) in the assay with LGALS7B of -1.13. In the assay with LHCGR, TAAGCTGAAAAATCTTTCCTTC came in with a sensor-assay potency score (higher = more potent) of 0.265. Still for that read-out and setting: for TTGACAAATGTTTCTCTTGATG the value was -1.44. The sequence TGAAATGCAGGGCGGCATCGGA came in with a sensor-assay potency score (higher = more potent) with LGALS7B of -1.07. In the assay with LHFPL3, TTTACTTCATCTGAGTCCCAGC returned a sensor-assay potency score (higher = more potent) of -0.606. Sequence TAAAATAGGAATGTGGTCCTAA gave a sensor-assay potency score (higher = more potent) with LHFPL3 of 0.497.

Source of the values: the OligoGym collection.
